PubChem BioAssay (Tox21)
Inconclusive results are not listed. The source made the active and inactive calls. The call rests on the fitted dose curve.

Experiment: qHTS assay for small molecule agonists of the p53 signaling pathway (AID 651631); further: nearly all actives have a fitted effect of over 15% in size
Conditions: HCT-116 p53RE-bla reporter, beta-lactamase FRET ratio, 16 h; series mostly up to 73.3 µM; activation: at the top concentration
Source text: U.S. Tox21 Program National Center for Advancing Translational Sciences [NCATS] NIH Chemical Genomics Center [NCGC] U.S. Environmental Protection Agency [EPA] National Institutes of Environmental Health Sciences [NIEHS] National Toxicology Program [NTP] U.S. Food and Drug Administration [FDA] Tox21 Assay Overview: p53, a tumor suppressor protein, is activated following cellular insult, including DNA damage and other cellular stresses. The activation of p53 regulates cell fate by inducing DNA repair, cell cycle arrest, apoptosis, or cellular senescence. The activation of p53, therefore, is a good indicator of DNA damage and other cellular stresses. The CellSensor p53RE-bla HCT-116 cell line (Invitrogen) contains a stably integrated beta-lactamase reporter gene under control of the p53 response elements. The activation of the reporter gene under culture conditions can be detected by fluorescence intensity. This cell line was used to screen the Tox21 compound library in a 1536-well plate format and to identify agonists that activate the p53 signaling pathway.
Tox21 Assay Protocol Summary: The p53RE-bla cells were dispensed at 4,000 cells/5 ul/well in 1536-well black wall/clear bottom plates using a Multidrop dispenser. After the assay plates were incubated at a 37 C/5% CO2 incubator for 5 hours, 23 nL of compounds dissolved in DMSO, positive controls or DMSO only was transferred to the assay plate by a pin tool. The plates were incubated at 37 C for 16 hours. After 1 uL of LiveBLAzerTM B/G FRET substrate was added using a Flying Reagent Dispenser, the plates were incubated at room temperature for 2 hours, and fluorescence intensity was measured by an Envision plate reader.
On the % scale 0 is the no-effect control and ±100 the full control effect.

**Q.** For `COC[C@H](c1ccc(C(F)(F)F)cc1)N1CCN(C2(C)CCN(C(=O)c3c(C)ncnc3C)CC2)C[C@H]1C`, which “activation” value is on record?
**A.** -0.508% (inactive)

**Q.** For `O=C1OC(=O)c2cc([N+](=O)[O-])ccc21`, which “activation” value is on record?
**A.** -0.746% (inactive)

**Q.** Which “activation” value does the source give for `C=C(C)C(=O)NCCC[N+](C)(C)C` here?
**A.** 0.39% (inactive)

**Q.** For `C[C@H](O)C(=O)Nc1c(I)c(C(=O)NC(CO)CO)c(I)c(C(=O)NC(CO)CO)c1I`, which “activation” value is on record?
**A.** 0.886% [at 34.7 µM] (inactive)

**Q.** For `NC(=O)Nc1nc2ccccc2[nH]1`, which “activation” value is on record?
**A.** 7.85% (inactive)

**Q.** For `Nc1ccc2cc(S(=O)(=O)O)ccc2c1`, which “activation” value is on record?
**A.** -0.526% (inactive)

**Q.** For `C#CC(O)CCCCC` (stereo not given), which “activation” value is on record?
**A.** -4.59% [at 95.1 µM] (inactive)

**Q.** With `COc1cc(O)cc(O)c1` as the compound, how does the “activation” value read?
**A.** -2.64% (inactive)

**Q.** With `CCCCCCC(=O)OCC` as the compound, how does the “activation” value read?
**A.** 1.81% (inactive)

**Q.** Which “activation” value does the source give for `NCCN1CCNC1=O` here?
**A.** -1.84% (inactive)

**Q.** For `C[N+](C)(C)CC[N+]1(C)Cc2c(Cl)c(Cl)c(Cl)c(Cl)c2C1`, which “activation” value is on record?
**A.** -0.837% (inactive)

**Q.** For `O=C(O)C(O)[C@H](O)[C@@H](O)[C@H](O)[C@H](O)CO` (stereo not given in full), which “activation” value is on record?
**A.** -1.93% [at 95.1 µM] (inactive)

**Q.** Which Potency does the source give for `[O-][N+](=Nc1ccccc1)c1ccccc1` here?
**A.** inactive

**Q.** Which “activation” value does the source give for `COC(=O)CCCC(=O)O` here?
**A.** -3.96% (inactive)

**Q.** Which “activation” value does the source give for `NC(=O)CCCCC1CCSS1` (stereo not given) here?
**A.** 5.13% (inactive)

**Q.** For `NS(=O)(=O)c1cc(C2(O)NC(=O)c3ccccc32)ccc1Cl` (stereo not given), which “activation” value is on record?
**A.** 2.99% [at 34.7 µM] (inactive)

**Q.** For `O=[N+]([O-])c1ccc(CCO)cc1`, which “activation” value is on record?
**A.** -3.19% (inactive)

**Q.** With `Fc1ccccc1-c1ccccc1` as the compound, how does the “activation” value read?
**A.** -3.47% [at 95.1 µM] (inactive)

**Q.** For `CC(C)(C)OC(=O)N1C[C@@H](F)C[C@H]1C(=O)O`, which “activation” value is on record?
**A.** -5.46% [at 95.1 µM] (inactive)

**Q.** With `CC(O)CN(CCCN(C)C)CCCN(C)C` (stereo not given) as the compound, how does the “activation” value read?
**A.** 6.19% (inactive)

**Q.** Which “activation” value does the source give for `CCCCCOC(=O)Nc1nc(=O)n([C@@H]2O[C@H](C)[C@@H](O)[C@H]2O)cc1F` here?
**A.** 1.4% (inactive)

**Q.** With `CCCOCC(C)OCC(C)O` (stereo not given) as the compound, how does the “activation” value read?
**A.** -1.62% [at 95.1 µM] (inactive)

**Q.** With `Cn1ccc2cc3c(cc21)CCN3C(=O)Nc1cccnc1` as the compound, how does the “activation” value read?
**A.** -1.77% (inactive)

**Q.** With `CC(C)N1C(=O)c2ccccc2C1=O` as the compound, how does the “activation” value read?
**A.** 2.33% (inactive)

**Q.** With `CCCC(C)CO` (stereo not given) as the compound, how does the “activation” value read?
**A.** 9.89% (inactive)

**Q.** For `C=C(C)C(=O)NCCCN(C)C`, which “activation” value is on record?
**A.** -0.411% (inactive)

**Q.** Which “activation” value does the source give for `CCC(=O)Nc1cccc(N)c1` here?
**A.** -0.871% (inactive)

**Q.** With `CCCCCCCCC=O` as the compound, how does the “activation” value read?
**A.** -3.32% (inactive)

**Q.** For `CN(C)CCn1nnnc1SCC1=C(C(=O)O)N2C(=O)[C@@H](NC(=O)Cc3csc(N)n3)[C@H]2SC1`, which “activation” value is on record?
**A.** -4.84% [at 34.7 µM] (inactive)

**Q.** Which “activation” value does the source give for `OCc1ccccn1` here?
**A.** 1.09% (inactive)

**Q.** With `NC1CCN(c2cccc(Cl)n2)CC1` as the compound, how does the “activation” value read?
**A.** -2.48% (inactive)

**Q.** Which “activation” value does the source give for `N#CCN(CC#N)CCN(CC#N)CC#N` here?
**A.** -2.88% (inactive)

**Q.** For `CCCCc1ccc2cccc(S(=O)(=O)O)c2c1`, which “activation” value is on record?
**A.** -0.994% (inactive)

**Q.** For `Oc1ccc2c(c1)OC[C@@H](N1CCC(O)(c3ccc(F)cc3)CC1)[C@H]2O`, which “activation” value is on record?
**A.** -0.787% (inactive)

**Q.** For `c1ccc2cnncc2c1`, which “activation” value is on record?
**A.** -5.69% (inactive)

**Q.** Which Potency does the source give for `Nc1cc(C(Cl)=C(Cl)Cl)c(S(N)(=O)=O)cc1S(N)(=O)=O` here?
**A.** inactive

**Q.** For `CCCCCCCCCCCCCCCCCC(=O)OCCCCCCCCCCCCCC(C)C`, which “activation” value is on record?
**A.** -2.61% (inactive)

**Q.** For `CC(C)COC(=O)c1ccccc1O`, which “activation” value is on record?
**A.** 1.2% (inactive)

**Q.** With `CC(C)CCCCCCN` as the compound, how does the “activation” value read?
**A.** -1.57% (inactive)

**Q.** For `CCC(=O)c1cccc(Cl)c1`, which “activation” value is on record?
**A.** -5.02% [at 95.1 µM] (inactive)
